In PubChem BioAssay AID1159580 (chemical genetic matrix, 2015):
Out of some 5,500 compounds screened, about 2,000 (36%) were called active. Not shown: some 18% with an inconclusive outcome. Cut-off read from the data, not from the text of the source: active = normalized growth mostly below about 0.91 (no sharp cut-off); inconclusive = no clear call, values can overlap the other calls; inactive = mostly above about 0.92. The list shows a part of the results.

Assay: chemical genetic growth profiling, strain panel (AID 1159580);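 note: tested at 20 µM; growth read once vehicle control cultures reached saturation at 30 °C; 1 = growth at the plate median or of vehicle wells; lower values mean less growth of the strain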
Details: growth OD

Measured: normalized growth

CC(C)N1C(=O)c2ccccc2NS1(=O)=O
inactive: S. cerevisiae deletion strains, locus YKL009W, strain mrt4, stronger effect = lower value 1.01 | S. cerevisiae deletion strains, locus YKL068W, stronger effect = lower value 0.994 | S. cerevisiae deletion strains, locus YKL085W, strain MDH1 (second series), stronger effect = lower value 0.997 | S. cerevisiae deletion strains, locus YKL085W, strain MDH1, stronger effect = lower value 0.997 | S. cerevisiae deletion strains, locus YKL160W, strain elf1, stronger effect = lower value 0.974 | S. cerevisiae deletion strains, locus YKL190W, strain CNB1, stronger effect = lower value 0.998 | S. cerevisiae deletion strains, locus YKR001C, strain vps1, stronger effect = lower value 1.01 | S. cerevisiae deletion strains, locus YKR026C, strain gcn3, stronger effect = lower value 0.972 | S. cerevisiae deletion strains, locus YKR091W, strain srl3, stronger effect = lower value 0.958 | S. cerevisiae deletion strains, locus YLL001W, strain dnm1, stronger effect = lower value 0.937 | S. cerevisiae deletion strains, locus YLL026W, stronger effect = lower value 0.971 | S. cerevisiae deletion strains, locus YLL041C, strain sdh2, stronger effect = lower value 0.958 | S. cerevisiae deletion strains, locus YLR027C, strain aat2, stronger effect = lower value 0.964 | S. cerevisiae deletion strains, locus YLR039C, strain RIC1, stronger effect = lower value 1.03 | S. cerevisiae deletion strains, locus YLR058C, strain SHM2, stronger effect = lower value 1 | S. cerevisiae deletion strains, locus YLR102C, strain apc9, stronger effect = lower value 1 | S. cerevisiae deletion strains, locus YLR113W, strain HOG1, stronger effect = lower value 0.964 | S. cerevisiae deletion strains, locus YLR221C, strain rsa3, stronger effect = lower value 0.994 | S. cerevisiae deletion strains, locus YLR258W, strain gsy2, stronger effect = lower value 0.98 | S. cerevisiae deletion strains, locus YLR262C, strain YPT6 (second series), stronger effect = lower value 0.983 | S. cerevisiae deletion strains, locus YLR262C, strain YPT6, stronger effect = lower value 1.02 | S. cerevisiae deletion strains, locus YLR268W, strain sec22, stronger effect = lower value 1.01 | S. cerevisiae deletion strains, locus YLR320W, strain mms22, stronger effect = lower value 1.01 | S. cerevisiae deletion strains, locus YLR330W, strain CHS5, stronger effect = lower value 0.994 | S. cerevisiae deletion strains, locus YLR342W, strain FKS1 (second series), stronger effect = lower value 1 | S. cerevisiae deletion strains, locus YLR342W, strain FKS1, stronger effect = lower value 0.98 | S. cerevisiae deletion strains, locus YLR357W, strain rsc2, stronger effect = lower value 0.978 | S. cerevisiae deletion strains, locus YLR370C, strain arc18, stronger effect = lower value 0.973 | S. cerevisiae deletion strains, locus YLR371W, strain rom2, stronger effect = lower value 1 | S. cerevisiae deletion strains, locus YLR384C, strain iki3, stronger effect = lower value 0.974 | S. cerevisiae deletion strains, locus YLR418C, strain cdc73, stronger effect = lower value 1.02 | S. cerevisiae deletion strains, locus YML016C, strain PPZ1, stronger effect = lower value 0.997 | S. cerevisiae deletion strains, locus YML032C, strain rad52, stronger effect = lower value 1.01 | S. cerevisiae deletion strains, locus YML120C, strain ndi1, stronger effect = lower value 0.956 | S. cerevisiae deletion strains, locus YML124C, strain tub3, stronger effect = lower value 1 | S. cerevisiae deletion strains, locus YMR058W, strain fet3, stronger effect = lower value 0.968 | S. cerevisiae deletion strains, locus YMR078C, strain ctf18, stronger effect = lower value 0.998 | S. cerevisiae deletion strains, locus YMR125W, strain sto1, stronger effect = lower value 0.933 | S. cerevisiae deletion strains, locus YMR129W, stronger effect = lower value 0.964 | S. cerevisiae deletion strains, locus YMR205C, strain PFK2, stronger effect = lower value 0.961 | S. cerevisiae deletion strains, locus YMR223W, strain ubp8, stronger effect = lower value 1 | S. cerevisiae deletion strains, locus YMR231W, strain pep5, stronger effect = lower value 0.974 | S. cerevisiae deletion strains, locus YMR263W, strain SAP30, stronger effect = lower value 1.01 | S. cerevisiae deletion strains, locus YMR307W, strain GAS1, stronger effect = lower value 1.03 | S. cerevisiae deletion strains, locus YNL067W, strain RPL9B, stronger effect = lower value 0.995 | S. cerevisiae deletion strains, locus YNL071W, strain lat1, stronger effect = lower value 0.98 | S. cerevisiae deletion strains, locus YNL128W, strain TEP1, stronger effect = lower value 1.01 | S. cerevisiae deletion strains, locus YNL153C, strain GIM3, stronger effect = lower value 0.994 | S. cerevisiae deletion strains, locus YNL183C, strain NPR1, stronger effect = lower value 0.973 | S. cerevisiae deletion strains, locus YNL209W, strain ssb2, stronger effect = lower value 0.963 | S. cerevisiae deletion strains, locus YNL233W, strain BNI4, stronger effect = lower value 0.997 | S. cerevisiae deletion strains, locus YNL248C, strain rpa49, stronger effect = lower value 0.99 | S. cerevisiae deletion strains, locus YNL250W, strain rad50, stronger effect = lower value 0.997 | S. cerevisiae deletion strains, locus YNL271C, strain bni1, stronger effect = lower value 0.998 | S. cerevisiae deletion strains, locus YNL298W, strain CLA4, stronger effect = lower value 1.01 | S. cerevisiae deletion strains, locus YNL307C, strain MCK1, stronger effect = lower value 1.01 | S. cerevisiae deletion strains, locus YNL322C, strain KRE1 (second series), stronger effect = lower value 0.951 | S. cerevisiae deletion strains, locus YNL322C, strain KRE1, stronger effect = lower value 1 | S. cerevisiae deletion strains, locus YNR049C, strain mso1, stronger effect = lower value 0.952 | S. cerevisiae deletion strains, locus YNR052C, strain pop2, stronger effect = lower value 0.996 | S. cerevisiae deletion strains, locus YOL006C, strain TOP1, stronger effect = lower value 1.06 | S. cerevisiae deletion strains, locus YOL012C, strain htz1 1.04 | S. cerevisiae deletion strains, locus YOL147C, strain pex11, stronger effect = lower value 0.997 | S. cerevisiae deletion strains, locus YOR001W, strain rrp6, stronger effect = lower value 0.967 | S. cerevisiae deletion strains, locus YOR061W, strain CKA2, stronger effect = lower value 0.998 | S. cerevisiae deletion strains, locus YOR069W, strain VPS5, stronger effect = lower value 0.989 | S. cerevisiae deletion strains, locus YOR070C, strain gyp1, stronger effect = lower value 0.983 | S. cerevisiae deletion strains, locus YOR080W, strain dia2, stronger effect = lower value 0.98 | S. cerevisiae deletion strains, locus YOR083W, strain WHI5, stronger effect = lower value 0.964 | S. cerevisiae deletion strains, locus YOR106W, strain vam3, stronger effect = lower value 0.966 | S. cerevisiae deletion strains, locus YOR136W, strain idh2, stronger effect = lower value 1 | S. cerevisiae deletion strains, locus YOR144C, strain elg1, stronger effect = lower value 0.999 | S. cerevisiae deletion strains, locus YOR184W, strain ser1, stronger effect = lower value 1.01 | S. cerevisiae deletion strains, locus YOR231W, strain MKK1, stronger effect = lower value 0.998 | S. cerevisiae deletion strains, locus YOR265W, strain rbl2, stronger effect = lower value 0.973 | S. cerevisiae deletion strains, locus YOR270C, strain vph1, stronger effect = lower value 0.97 | S. cerevisiae deletion strains, locus YOR290C, strain snf2, stronger effect = lower value 0.96 | S. cerevisiae deletion strains, locus YOR316C, strain cot1, stronger effect = lower value 1.01 | S. cerevisiae deletion strains, locus YPL051W, strain arl3, stronger effect = lower value 0.981 | S. cerevisiae deletion strains, locus YPL055C, strain LGE1, stronger effect = lower value 1.02 | S. cerevisiae deletion strains, locus YPL078C, strain atp4, stronger effect = lower value 0.961 | S. cerevisiae deletion strains, locus YPL106C, strain sse1, stronger effect = lower value 0.971 | S. cerevisiae deletion strains, locus YPL240C, strain hsp82, stronger effect = lower value 0.968 | S. cerevisiae deletion strains, locus YPL241C, strain CIN2, stronger effect = lower value 0.999 | S. cerevisiae deletion strains, locus YPL256C, strain CLN2, stronger effect = lower value 0.987 | S. cerevisiae deletion strains, locus YPR119W, strain clb2, stronger effect = lower value 0.99 | S. cerevisiae deletion strains, locus YPR141C, strain kar3, stronger effect = lower value 1.01 | S. cerevisiae deletion strains, locus YPR163C, strain tif3, stronger effect = lower value 1 | S. cerevisiae deletion strains, locus YPR167C, strain met16, stronger effect = lower value 0.996 | S. cerevisiae deletion strains, strain wtn01, stronger effect = lower value 1.01 | S. cerevisiae strains, strain wild type, stronger effect = lower value 0.997
